# Laboratory results taken from publication PMC10163288.
# These entries were drawn from the full list. No count for the full screen is at hand. Values without a mark were called inactive.
# B1: il2ra_site2_2erj_sap_21_mot_HHH_b1_00069_af2_000000103_0001_1_18_H_._HHH_b1_05528_af2_0001_0000500009_0000001_0_0001_af2pred_0001_af2pred (protein)
# chain: SSSSDEIRRLYELAEELDKLLLEGDEEKVEELLEELEQLARETNTPSAEKVVRAIEKSLESSSSS
# B2: il2ra_site1_2b5i_sap_8_mot_HHH_b2_04131_000000150_0001_1_16_H_._HHH_b2_06569_af2_0001_0000100002_0000001_0_0001_af2pred_dldesign_0_af2pred (protein)
# chain: SSSSSSAEEFVNEAIEKAKELKAAGRPDEARRLLKLALKRARKANDADLVARVEALLAELSSSSS
# B3: il2ra_site1_1z92_normal_mot_6c2800a769814540b5b47941e710ff28_0001_af2_000000005_0001_35_49_H_._6228ca5b8b091676f337a4c0a06dbe92_0001_0003_0000300038_0000001_0 (protein)
# chain: DEFLIEQLLRKIEAGNEESAERIIERLLKNAGIPPEEVERIVEELLKLLKDGDPEEARKLLREAP
# B4: il2ra_site2_2erj_sap_28_mot_3b06bd03f1c6bceadc68eab912867b79_0001_000000296_0001_36_50_H_._HHH_b2_07644_af2_0001_0000200004_0000001_0_0001 (protein)
# chain: SSSSSDELKRAYELANALMHLVARNDREEFERISEEFEEIVEKLDSRTAREILESLERLISSSSS
# B5: il2ra_site2_2erj_sap_26_mot_6c2800a769814540b5b47941e710ff28_0001_000000197_0001_35_49_H_._HHH_b2_05475_0001_0000200011_0000001_0_0001_af2pred_0001_af2pred (protein)
# chain: DDEEYIEMWVELAAKRLGVPSVEVETRNGTLHVTVNGTDEAARRVLLAAELAAKAAGLPFETTEE
# B6: il2ra_site1_3nfp_sap_15_mot_HHH_b1_05868_af2_000000129_0001_1_19_H_._HHH_b1_04163_af2_0001_0000300017_0000001_0_0001_af2pred_0001_af2pred (protein)
# chain: SSSSSWREKAMEAILRAAELANDEELREELEKLLEKLREEGDPRALREAVKLLKEAAKRLSSSSS
# B7: il2ra_site2_3nfp_sap_32_mot_HHH_b1_00050_000000292_0001_22_38_H_._HHH_b2_06764_0001_0000600039_0000001_0_0001 (protein)
# chain: SSSSDESEEYFEAAFELVRLALEAGDPEAARRLLEMLELVAESQNDPELQRLVEELEEELSSSSS
# B8: il2ra_site1_3nfp_sap_18_mot_ems_3hM_2054_af2_000000130_0001_3_20_H_._HHH_b2_07863_0001_0000600021_0000001_0_0001 (protein)
# chain: SRILERFVKIARKRGNPEFARVVEILLEVLEQDPRLKRAIDKILFELVSGKLPPEEAEELAKELK
# B9: il2ra_site2_3nfp_normal_mot_HHH_b2_05513_000000198_0001_20_37_H_._52c50354b804bec8c3157ba16786ada3_0001_0001_0001000025_0000001_0_af2pred_0001_1_af2pred_swapped (protein)
# chain: DDLEERLRRSAELAGDPHDAVVFFIAFLEYELGDPEEAIELALEVAEELGDPELERIIRELRKLP
# B10: il2ra_site2_3nfp_normal_mot_HHH_b1_00239_000000199_0001_23_39_H_._HHH_b2_02904_0001_0000200025_0000001_0 (protein)
# chain: SSSSNEEILREAAELLLELLEERGDEEELRELEELLEELKRHGDPELQLELYAVLARIYSSSSSS
# B11: il2ra_site1_2b5i_normal_mot_3116615af0ee64d731c1c85d8523bf51_0001_000000216_0001_15_32_H_._HHH_b1_07838_af2_0001_0000100001_0000001_0_af2pred_dldesign_0_af2pred (protein)
# chain: SSSSSALEKEVEETLAKADELKAAGKRREALEALEKIHKKLSAADAEDLQEKVEKKAKELSSSSS
# B12: il2ra_site1_3nfp_normal_mot_eb5a5eebac1e5153f932cc6c3f4b2787_0001_af2_000000065_0001_18_33_H_._HHH_b2_04044_0002_0000100009_0000001_0 (protein)
# chain: SSSSSDEEIRERVEELLEEAKHIPDYREASRLVEEAYRLAAELGDPELSELIYRVMREIVSSSSS
# B13: il2ra_site1_3nfp_sap_21_mot_HHH_b2_02066_af2_000000034_0001_1_16_H_._c2845cfc7c062bbeb7cd94dd36b2ebbf_0001_af2_0001_0000100001_0000001_0_0001_af2pred_0001_af2pr … (protein)
# chain: SSSEEELQELFKLALELHKKLTNPEARQVVIHAMALVARATRTKDPELERRAREAIEEAEELDSS
# B14: il2ra_site2_2erj_normal_mot_HHH_b2_06726_000000006_0001_1_16_H_._HHH_b1_04199_0001_0000300043_0000001_1_af2pred_0001_af2pred (protein)
# chain: SSSSSSEYREEIEELIEEARRVDEEEAVALLAEAAFLAVRNKDEEIFREVAELSLELYRRSSSSS
# B15: il2ra_site2_3nfp_sap_23_mot_347257a5708f0dc4a322ca97a98db719_0001_1_af2_000000210_0001_36_49_H_._796cb09f51c241c629a2416424e53d75_0001_0001_0000100001_0000001_0 … (protein)
# chain: SSSSDKEEERVEELLEELKRLIEEGDEEKARRAFAEAAHLIFELNDSELFARLAELALELWSSSS
# B16: il2ra_site1_3nfp_sap_17_mot_HHH_b1_01159_af2_000000107_0001_1_20_H_._HHH_b1_00510_0001_0000100012_0000001_0_0001 (protein)
# chain: DEEEIRREIEELLEEDPQEAMQFAMKLAHEAMRNNDPELLRVVLEALLKVTGDPSVKKLLEVARR
# B17: il2ra_site1_1z92_normal_mot_HHH_b1_03515_000000289_0001_1_19_H_._HHH_b2_04566_af2_0001_0000100001_0000001_0 (protein)
# chain: SSSDEEQARRSLERLVEDAVKLAGLSEEQKEKLEELVEELIERGVDFLEAIKLIDELARELSSSS
# B18: il2ra_site1_2b5i_sap_13_mot_HHH_b2_07160_000000135_0001_1_14_H_._HHH_b1_04051_0001_0000500030_0000001_1_0001_af2pred_dldesign_0_af2pred (protein)
# chain: SSSSSLGRRRRELLERADKAFKAEDYELLKELLKEVKELVEKTKRKSDKAILKLIEEALEESSSS
# B19: il2ra_site2_2erj_sap_21_mot_6ec3e94b46d95805cdcdc10c0c108f03_0001_af2_000000040_0001_36_50_H_._HHH_b2_04396_0001_0000200006_0000001_0_0001 (protein)
# chain: SSSSSEWEEAARLSVLLLEAARKNDEELLEELRREAEELIKEIKNPAARRYLEFALRDVERSSSS
# B20: il2ra_site1_1z92_sap_19_mot_HHH_b2_03511_af2_000000113_0001_41_54_H_._HHH_b2_01993_af2_0001_0000400041_0000001_0_0001 (protein)
# chain: DEAEEVIERAIEAVERGDPEEVRRLLEKLIEHTGDPALRFLLEVLERKLEAGNYKAARAILEKSR
# B21: il2ra_site2_3nfp_normal_mot_HHH_b2_04451_000000238_0001_21_37_H_._HHH_b1_08573_0001_0000400020_0000001_0 (protein)
# chain: SSSDEEERIEELIELVEELIKEGDRTEALQVLLEASELAAKLGDEELARILLELFLLLQEKSSSS
# Target: il2ra, P01589
# Sequence (P01589 whole entry): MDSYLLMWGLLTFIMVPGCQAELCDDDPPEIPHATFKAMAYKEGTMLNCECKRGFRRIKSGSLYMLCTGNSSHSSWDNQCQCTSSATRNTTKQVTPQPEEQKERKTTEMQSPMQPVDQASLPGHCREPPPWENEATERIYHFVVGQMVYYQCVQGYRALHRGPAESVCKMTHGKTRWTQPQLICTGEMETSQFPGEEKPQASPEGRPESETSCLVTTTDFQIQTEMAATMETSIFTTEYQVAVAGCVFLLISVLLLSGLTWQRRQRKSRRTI
# Assay: yeast display titration
row,Binder,apparent Kd
1,B1,no binding seen
2,B2,no binding seen
3,B3,no binding seen
4,B4,no binding seen
5,B5,no binding seen
6,B6,no binding seen
7,B7,no binding seen
8,B8,no binding seen
9,B9,no binding seen
10,B10,no binding seen
11,B11,no binding seen
12,B12,no binding seen
13,B13,no binding seen
14,B14,no binding seen
15,B15,no binding seen
16,B16,no binding seen
17,B17,no binding seen
18,B18,> 487 nM
19,B19,no binding seen
20,B20,no binding seen
21,B21,no binding seen
